Experimental data published in the supplement of paper PMC3334620.
Whole data set: some 33,000 sequences, median “E-score (-0.5 to 0.5)” near -0.054, cut for the highest 2% near 0.35. The full list was thinned out, with the highest values kept by preference.

Target: T1, Stb5 (UniProt P38699)
T1 sequence: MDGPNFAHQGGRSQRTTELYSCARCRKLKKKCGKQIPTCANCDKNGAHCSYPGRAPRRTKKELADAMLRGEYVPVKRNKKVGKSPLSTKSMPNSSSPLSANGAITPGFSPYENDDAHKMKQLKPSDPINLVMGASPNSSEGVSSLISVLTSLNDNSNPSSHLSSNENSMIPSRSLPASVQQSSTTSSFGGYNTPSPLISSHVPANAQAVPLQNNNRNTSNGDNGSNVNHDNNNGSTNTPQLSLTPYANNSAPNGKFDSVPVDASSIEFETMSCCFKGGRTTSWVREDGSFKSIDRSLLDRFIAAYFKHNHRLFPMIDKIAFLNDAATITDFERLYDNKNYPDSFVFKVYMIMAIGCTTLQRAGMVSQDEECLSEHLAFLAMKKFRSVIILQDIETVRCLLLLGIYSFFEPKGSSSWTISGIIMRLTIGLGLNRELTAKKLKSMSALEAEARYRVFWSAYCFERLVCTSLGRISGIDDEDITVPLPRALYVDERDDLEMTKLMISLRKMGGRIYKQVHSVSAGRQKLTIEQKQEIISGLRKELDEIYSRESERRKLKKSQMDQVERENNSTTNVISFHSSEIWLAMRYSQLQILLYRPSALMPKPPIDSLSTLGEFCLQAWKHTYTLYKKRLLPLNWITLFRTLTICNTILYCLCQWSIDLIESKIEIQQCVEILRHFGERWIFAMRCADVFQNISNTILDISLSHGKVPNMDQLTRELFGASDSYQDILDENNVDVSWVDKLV
Assay: PBM E-score (8-mer binding enrichment) (E-score (-0.5 to 0.5)); higher = stronger / more preferred TF binding
Settings: protein concentration: 200 nM; construct: GST-full length
Method in brief: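 Universal all-10-mer Agilent arrays, double-stranded by primer extension on fresh or once-stripped slides, were probed with about 100-200 nM GST-tagged yeast transcription factors made by PURExpress. Fluorescent anti-GST detected bound protein, and masliner normalised the scans. E-scores from the Universal PBM Analysis Suite were given to each ungapped eight-base word pooled with its reverse complement.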

Sequence	PBM E-score
AGACGCCG	0.399
CCCCCGTC	0.233
AATCCCCT	-0.165
AGCTAAAT	0.088
ACCAAAAG	-0.113
AGCTAACG	0.00522
AGACGCCC	0.0667
GGTACTTA	0.233
GGCCTAGA	-0.147
TTCACAAA	-0.00748
ACCGGTAC	0.397
AACCCGCG	0.231
AAGCCCCC	0.00224
CCATTCTC	-0.126
CTTGGGTA	-0.128
AGCACCGA	0.476
CGTCCGCC	0.338
CCCGTTTA	0.188
GCCGCACA	0.206
AGAAAACA	-0.128
ACGGATAG	-0.0573
GTTTGGGA	-0.2
GGGGTGAC	0.0132
ATATCACC	0.436
ACCGACAG	0.363

Sequence	PBM E-score
GCACCGGC	0.353
AAGCCCAT	-0.0309
ATACCGAC	0.398
AGGACCGA	0.33
GATCCCGC	0.232
AGTCGGAG	0.302
GTTTTCGA	-0.115
AAGGCTCT	-0.214
CTTTAAGA	0.0831
CTTGGGAC	-0.0832
GACAACTA	-0.06
TGGTTTAA	-0.231
CTAACTCC	0.288
ATTCACAC	-0.136
ATTTAGAG	-0.138
AGTTCGGA	0.208
ATAAGACG	-0.111
CTGTGCGA	-0.121
ACGAGAAA	-0.0778
TCGCCCCA	-0.317
CGAAAGAA	0.0281
AGCGGGAT	0.25
CGGCTTTA	0.439
AGATGCGA	0.0797
ACAGCACT	-0.196

Sequence	PBM E-score
GAATGAAA	0.0556
TCAGTTCA	-0.229
AGGGAGAC	-0.0822
CAAAGCCC	0.285
ACGGCACT	0.427
AAGGCCGA	0.46
TACCCCGA	0.407
AAGCACCG	0.457
ACTCTCTA	-0.205
CATAAAGC	-0.0703
AGACGGTC	0.142
TTCTCCAA	-0.0481
CGACACCC	0.0971
GCCGGAAA	0.187
AGGGTATA	0.217
ATCGCCGA	0.387
GGGGGCTA	0.0408
ACCACCGC	0.391
AGCCGGCC	0.111
TCGAATCA	-0.163
CTAAAGGA	0.0339
AGTCGTAC	-0.189
GGGTGTTA	0.25
AAAATCAC	-0.092
ATCGGACA	0.332

Sequence	PBM E-score
CCTCCGCC	0.223
CTACATGC	-0.179
ATACCCCC	0.351
GCACGGGC	0.2
CCAGGAGG	-0.238
CTAATGCC	0.285
ACGGGAAG	-0.0191
CTCCTGTC	-0.26
GGGGGTCA	-0.125
GCCGGACC	0.281
CTATGCGC	0.116
ATAAGTCG	0.15
CCGATACA	0.28
GGAGCCAA	0.00764
ACGGCGTC	0.392
ACGGCACC	0.175
AACGGGTG	0.155
CACCGCTG	0.405
ACACCGAG	0.369
AGCCCCCG	0.173
CGGGGTTC	0.388
GAGTCTGA	-0.308
GCGGCTAC	0.192
CACACCGC	0.394
GAGTAGCC	-0.178

Sequence	PBM E-score
CATCGGAC	0.34
CCCCCGCA	0.154
AGTCGGAC	0.398
AGAAACCA	-0.212
ACCGGGCT	0.38
CAACACCA	-0.1
CGGATCCG	0.124
GTCCGAGA	0.184
AGGACCTA	0.141
ACCCTGTG	-0.19
CCCTCGAA	-0.222
CACACATC	-0.15
GGGTCGTA	0.00669
CACGCCTG	-0.158
AACAGCGG	0.366
AAAGATCG	-0.0774
GGAACTAA	0.373
AAAAGGGT	-0.27
AGTTGTAC	0.0567
GGCTAGTA	-0.139
GGTGCTAA	0.358
CGGGCCGC	0.195
GGCGGTGA	0.376
AAGATACG	-0.0742
CGCCGCCC	0.352

Sequence	PBM E-score
AGCCTTAA	-0.0403
CATCGCTC	-0.00533
AAGTCCGA	0.459
CTTGTCTA	-0.11
AGGTCCCA	-0.357
ATAAAGCG	0.236
CAGCTCCG	0.136
ACGGATAA	0.215
CGAAATTA	-0.0454
CGGGCCTC	0.108
CTCTCCGC	0.0985
GGACTTAA	0.373
AAACGAAC	-0.193
ACGGGGCC	0.221
CGGTCCTA	0.448
GGCGGTCA	0.342
ACGTCGGA	0.264
CCGCTCCC	0.247
CCAAGCAA	-0.148
TCGGAAGA	0.142
CGCTTCCG	0.208
CACCGTCC	0.407
TAGCCGGA	0.279
GGGGTGCA	0.0203
AAGTTCCT	-0.098

Sequence	PBM E-score
CCACCGAC	0.346
AGGAGTCA	-0.194
ATAGCCAC	-0.171
AACTCCCG	0.248
CGGGTATA	0.403
AAGAGTGA	-0.258
GTGGGTTA	-0.0789
GCCAGCGC	-0.00309
ACGGGGTC	0.362
ACGATTAT	0.0316
AAGGGCAT	-0.336
ATTCCCGG	0.319
GGGCCATA	0.0906
CCAGACGG	0.179
GCCCGTTA	0.228
CGGCATTC	0.285
GAGTTCGC	0.0473
ACTCCGAA	0.328
ATAAACCA	-0.078
ATATTCTG	0.0727
CCACCTTC	-0.199
ATCTGGCC	0.0703
